Consider 18 molecules from PubChem BioAssay (EPA / NIEHS).

Results filed as inconclusive are left out. Activity calls are given as the source filed them. The calls were made as follows: active = hit-call score of the fitted dose curve at least 0.9, where 1 is the maximum; inconclusive = response in the unintended direction; inactive = score below 0.9.

One may read the AC50 as the concentration giving half of the maximal activity seen.

Assay [1] concerns the target human Sirtuin 2 (SIRT2), SIRT2 (gene 22933) (UniProt Q8IXJ6). As to the kind of experiment: NVS_ENZ_hSIRT2: NovaScreen (NVS) Enzymatic Assay for human Sirtuin 2 (SIRT2) (AID 2283217). The method, boiled down: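 Single-point duplicate screen at 25 uM, then concentration-response (max 50 uM) for chemicals passing threshold. Enzyme activity of recombinant human SIRT2 measured after 1 hr by fluorescence with mobility-shift separation of product; DMSO baseline.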

The target in assay [2] is human Protein Tyrosine Phosphatase Receptor Type F (PTPRF), PTPRF (gene 5792) (UniProt P10586). The experiment in a line: NVS_ENZ_hPTPRF: NovaScreen (NVS) Enzymatic Assay for human Protein Tyrosine Phosphatase Receptor Type F (PTPRF) (AID 2283213). The method, boiled down:
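Cell-free fluorescence enzyme assay with recombinant protein and substrate; product separated by electrophoretic mobility shift. Read 1 h after dosing, single 25 uM duplicate screen, then concentration-response up to 50 uM; loss of signal vs DMSO.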

Assay [3] concerns the target human SRC Proto-Oncogene, Non-receptor Tyrosine Kinase (SRC), SRC (gene 6714) (UniProt P12931). As to the kind of experiment: NVS_ENZ_hSRC: NovaScreen (NVS) Enzymatic Assay for human SRC Proto-Oncogene, Non-receptor Tyrosine Kinase (SRC) (AID 2283223). The method in brief: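 Compounds passing 30% inhibition at 25 uM (duplicate) were titrated to a top concentration of 50 uM. Enzyme activity read by fluorescence with mobility-shift substrate/product separation after 1 h; DMSO baseline.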

Assay [4] has as its target human Tropomyosin Receptor Kinase A (TRKA), NTRK1 (gene 4914) (UniProt P04629). As to the kind of experiment: NVS_ENZ_hTrkA: NovaScreen (NVS) Enzymatic Assay for human Tropomyosin Receptor Kinase A (TRKA) (AID 2283224). The method, boiled down: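 Compounds were screened at 25 uM in duplicate, then concentration series to a 50 uM top for those meeting threshold (e.g. 30% inhibition). Enzyme was recombinant human TrkA, incubated 1 h. Product formation was quantified by fluorescence after mobility-shift separation.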

Assay [5] concerns the target human Vascular Endothelial Growth Factor Receptor 1 (VEGFR1), FLT1 (gene 2321) (UniProt P17948). The experiment in a line: NVS_ENZ_hVEGFR1: NovaScreen (NVS) Enzymatic Assay for human Vascular Endothelial Growth Factor Receptor 1 (VEGFR1) (AID 2283226). The method in brief: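 Kinase activity of recombinant human VEGFR1 was read by fluorescence after electrophoretic separation of product from substrate, 1 h post-dosing; initial duplicate single-point testing at 25 uM, followed by concentration-series follow-up, with DMSO as baseline.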

The target of assay [6] is human Protein Tyrosine Phosphatase Receptor Type B (PTPRB), PTPRB (gene 5787) (UniProt P23467). As to the kind of experiment: NVS_ENZ_hPTPRB: NovaScreen (NVS) Enzymatic Assay for human Protein Tyrosine Phosphatase Receptor Type B (PTPRB) (AID 2283211). The method in brief:
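Recombinant human PTPRB with a fluorescent substrate, product separated by electrophoretic mobility shift; read 1 h after dosing. Primary screen in duplicate at 25 uM; actives then retested in concentration series; loss of signal versus DMSO.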

Assay [7] concerns the target human Protein Tyrosine Phosphatase Non-receptor Type 4 (PTPN4), PTPN4 (gene 5775) (UniProt P29074). As to the kind of experiment: NVS_ENZ_hPTPN4: NovaScreen (NVS) Enzymatic Assay for human Protein Tyrosine Phosphatase Non-receptor Type 4 (PTPN4) (AID 2283208). The method in brief:
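Screened in duplicate at 25 uM, with hits then titrated to a top concentration of 50 uM. Recombinant Sf9-derived PTPN4 turnover was read by fluorescence with electrophoretic separation, 1.33 h after compound addition. DMSO served as baseline.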

In assay [8] the target is human Sirtuin 1 (SIRT1), SIRT1 (gene 23411) (UniProt Q96EB6). As to the kind of experiment: NVS_ENZ_hSIRT1: NovaScreen (NVS) Enzymatic Assay for human Sirtuin 1 (SIRT1) (AID 2283219). The method in brief:
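Cell-free recombinant SIRT1 with a fluorescent substrate; substrate and product separated by electrophoretic mobility shift and read by fluorescence intensity, 1 h after dosing. Primary screen at 25 uM in duplicate; hits re-run in concentration-response up to 50 uM, relative to DMSO.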

The target in assay [9] is human Vascular Endothelial Growth Factor Receptor 3 (VEGFR3), FLT4 (gene 2324) (UniProt P35916). The experiment in a line: NVS_ENZ_hVEGFR3: NovaScreen (NVS) Enzymatic Assay for human Vascular Endothelial Growth Factor Receptor 3 (VEGFR3) (AID 2283229). The method, boiled down:
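Chemicals first run in duplicate at 25 uM, with actives re-tested in concentration series to a top of 50 uM. Recombinant VEGFR3 activity measured after 1 h via fluorescence with mobility-shift product separation; inhibition fitted relative to DMSO.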

Assay [10] concerns the target human Protein Tyrosine Phosphatase Non-receptor Type 1 (PTPN1), PTPN1 (gene 5770) (UniProt P18031). The experiment in a line: NVS_ENZ_hPTPN1: NovaScreen (NVS) Enzymatic Assay for human Protein Tyrosine Phosphatase Non-receptor Type 1 (PTPN1) (AID 2283201). The method, boiled down:
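Chemicals were first tested in duplicate at 25 uM, and those passing threshold went on to singleton concentration series topping at 50 uM. Recombinant enzyme, specific substrate, product separated by mobility shift, fluorescence read at 1.33 h; activity loss relative to DMSO.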

Assay [11] has as its target Tyrosine-protein phosphatase non-receptor type 11 (Homo sapiens) (UniProt Q06124). As to the kind of experiment: NVS_ENZ_hPTPN11: NovaScreen (NVS) Enzymatic Assay for human Protein Tyrosine Phosphatase Non-receptor Type 11 (PTPN11) (AID 2283202). The method, boiled down: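 Compounds first tested in duplicate at 25 uM; those reaching ~30% inhibition rerun in singleton concentration-response, top 50 uM. Phosphatase activity measured after 0.5 h by fluorescence with mobility-shift separation, relative to DMSO.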

Assay [12] deals with Tyrosine-protein phosphatase non-receptor type 12 (Homo sapiens) (UniProt Q05209). As to the kind of experiment: NVS_ENZ_hPTPN12: NovaScreen (NVS) Enzymatic Assay for human Protein Tyrosine Phosphatase Non-receptor Type 12 (PTPN12) (AID 2283204). The method, boiled down:
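Single-concentration duplicates (25 uM) preceded singleton concentration-response up to 50 uM for chemicals passing threshold. Cell-free recombinant PTPN12 activity was read 1.33 h after dosing via fluorescence after mobility-shift separation; loss of signal versus DMSO.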

For assay [13], the target named is Tyrosine-protein phosphatase non-receptor type 13 (Homo sapiens) (UniProt Q12923). As to the kind of experiment: NVS_ENZ_hPTPN13: NovaScreen (NVS) Enzymatic Assay for human Protein Tyrosine Phosphatase Non-receptor Type 13 (PTPN13) (AID 2283205). The method in brief: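 Screened first at a single 25 uM in duplicate; compounds passing the threshold (e.g. 30% inhibition) were rerun in concentration series, top 50 uM. Recombinant enzyme, fluorescent substrate, mobility-shift separation, 0.5 h read. Data fitted as inhibition relative to DMSO.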

Assay [14] has as its target human Protein Tyrosine Phosphatase Non-receptor Type 9 (PTPN9), PTPN9 (gene 5780) (UniProt P43378). The experiment in a line: NVS_ENZ_hPTPN9: NovaScreen (NVS) Enzymatic Assay for human Protein Tyrosine Phosphatase Non-receptor Type 9 (PTPN9) (AID 2283209). The method, boiled down: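 Sf9-expressed enzyme in a cell-free assay, fluorescence read 1.33 h after dosing with mobility-shift separation of substrate and product. Tested at 25 uM in duplicate, then up to 50 uM; signal loss versus DMSO.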

Assay [15] addresses human Protein Tyrosine Phosphatase Receptor Type M (PTPRM), PTPRM (gene 5797) (UniProt P28827). As to the kind of experiment: NVS_ENZ_hPTPRM: NovaScreen (NVS) Enzymatic Assay for human Protein Tyrosine Phosphatase Receptor Type M (PTPRM) (AID 2283215). The method in brief:
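Read-out is fluorescence after electrophoretic separation of substrate and product, taken 1.33 h post-dosing with recombinant enzyme. Compounds screened at 25 uM in duplicate, then concentration series for actives; activity as signal loss relative to DMSO.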

Assay [16] deals with Tyrosine-protein phosphatase non-receptor type 14 (Homo sapiens) (UniProt Q15678). The experiment in a line: NVS_ENZ_hPTPN14: NovaScreen (NVS) Enzymatic Assay for human Protein Tyrosine Phosphatase Non-receptor Type 14 (PTPN14) (AID 2283206). The method, boiled down: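 Fluorescent substrate turnover by recombinant human PTPN14 was measured 0.5 h after compound addition, with substrate and product separated by mobility shift. Single-point screening at 25 uM, then concentration-response up to 50 uM for chemicals meeting threshold (e.g., 30% inhibition).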

Assay [17] addresses human Rho Associated Coiled-coil Containing Protein Kinase 1 (ROCK1), ROCK1 (gene 6093) (UniProt Q13464). As to the kind of experiment: NVS_ENZ_hROCK1: NovaScreen (NVS) Enzymatic Assay for human Rho Associated Coiled-coil Containing Protein Kinase 1 (ROCK1) (AID 2283214). The method, boiled down:
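Compounds first run in duplicate at 25 uM against recombinant human ROCK1, then followed in concentration series. Kinase activity was read 1 h post-dosing by fluorescence with mobility-shift separation, as signal loss relative to DMSO.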

Assay [18] has as its target rabbit Imidazoline 2 Central (I2C), CKB (gene 100009085) (UniProt P00567). As to the kind of experiment: NVS_ENZ_rabI2C: NovaScreen (NVS) Enzymatic Assay for rabbit Imidazoline 2 Central (I2C) (AID 2283228). The method, boiled down:
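Rabbit brain membranes, cell-free; readout by filter-based scintillation counting 1.5 hours after dosing, loss of signal vs DMSO. Initial duplicate test at 25 uM, then concentration-response with 50 uM top concentration.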

The target of assay [19] is human Protein Tyrosine Phosphatase Non-receptor Type 6 (PTPN6), PTPN6 (gene 5777) (UniProt P29350). The experiment in a line: NVS_ENZ_hPTPN6: NovaScreen (NVS) Enzymatic Assay for human Protein Tyrosine Phosphatase Non-receptor Type 6 (PTPN6) (AID 2283210). The method in brief: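 Recombinant human PTPN6 from SF9 cells, enzyme activity followed by fluorescence after mobility-shift separation of substrate and product at 1.33 h. Chemicals first tested at a single 25 uM in duplicate, then confirmed across concentration series; loss of signal relative to DMSO.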

human Protein Tyrosine Phosphatase Receptor Type F (PTPRF), PTPRF (gene 5792), sequence (P10586 whole entry, looked up): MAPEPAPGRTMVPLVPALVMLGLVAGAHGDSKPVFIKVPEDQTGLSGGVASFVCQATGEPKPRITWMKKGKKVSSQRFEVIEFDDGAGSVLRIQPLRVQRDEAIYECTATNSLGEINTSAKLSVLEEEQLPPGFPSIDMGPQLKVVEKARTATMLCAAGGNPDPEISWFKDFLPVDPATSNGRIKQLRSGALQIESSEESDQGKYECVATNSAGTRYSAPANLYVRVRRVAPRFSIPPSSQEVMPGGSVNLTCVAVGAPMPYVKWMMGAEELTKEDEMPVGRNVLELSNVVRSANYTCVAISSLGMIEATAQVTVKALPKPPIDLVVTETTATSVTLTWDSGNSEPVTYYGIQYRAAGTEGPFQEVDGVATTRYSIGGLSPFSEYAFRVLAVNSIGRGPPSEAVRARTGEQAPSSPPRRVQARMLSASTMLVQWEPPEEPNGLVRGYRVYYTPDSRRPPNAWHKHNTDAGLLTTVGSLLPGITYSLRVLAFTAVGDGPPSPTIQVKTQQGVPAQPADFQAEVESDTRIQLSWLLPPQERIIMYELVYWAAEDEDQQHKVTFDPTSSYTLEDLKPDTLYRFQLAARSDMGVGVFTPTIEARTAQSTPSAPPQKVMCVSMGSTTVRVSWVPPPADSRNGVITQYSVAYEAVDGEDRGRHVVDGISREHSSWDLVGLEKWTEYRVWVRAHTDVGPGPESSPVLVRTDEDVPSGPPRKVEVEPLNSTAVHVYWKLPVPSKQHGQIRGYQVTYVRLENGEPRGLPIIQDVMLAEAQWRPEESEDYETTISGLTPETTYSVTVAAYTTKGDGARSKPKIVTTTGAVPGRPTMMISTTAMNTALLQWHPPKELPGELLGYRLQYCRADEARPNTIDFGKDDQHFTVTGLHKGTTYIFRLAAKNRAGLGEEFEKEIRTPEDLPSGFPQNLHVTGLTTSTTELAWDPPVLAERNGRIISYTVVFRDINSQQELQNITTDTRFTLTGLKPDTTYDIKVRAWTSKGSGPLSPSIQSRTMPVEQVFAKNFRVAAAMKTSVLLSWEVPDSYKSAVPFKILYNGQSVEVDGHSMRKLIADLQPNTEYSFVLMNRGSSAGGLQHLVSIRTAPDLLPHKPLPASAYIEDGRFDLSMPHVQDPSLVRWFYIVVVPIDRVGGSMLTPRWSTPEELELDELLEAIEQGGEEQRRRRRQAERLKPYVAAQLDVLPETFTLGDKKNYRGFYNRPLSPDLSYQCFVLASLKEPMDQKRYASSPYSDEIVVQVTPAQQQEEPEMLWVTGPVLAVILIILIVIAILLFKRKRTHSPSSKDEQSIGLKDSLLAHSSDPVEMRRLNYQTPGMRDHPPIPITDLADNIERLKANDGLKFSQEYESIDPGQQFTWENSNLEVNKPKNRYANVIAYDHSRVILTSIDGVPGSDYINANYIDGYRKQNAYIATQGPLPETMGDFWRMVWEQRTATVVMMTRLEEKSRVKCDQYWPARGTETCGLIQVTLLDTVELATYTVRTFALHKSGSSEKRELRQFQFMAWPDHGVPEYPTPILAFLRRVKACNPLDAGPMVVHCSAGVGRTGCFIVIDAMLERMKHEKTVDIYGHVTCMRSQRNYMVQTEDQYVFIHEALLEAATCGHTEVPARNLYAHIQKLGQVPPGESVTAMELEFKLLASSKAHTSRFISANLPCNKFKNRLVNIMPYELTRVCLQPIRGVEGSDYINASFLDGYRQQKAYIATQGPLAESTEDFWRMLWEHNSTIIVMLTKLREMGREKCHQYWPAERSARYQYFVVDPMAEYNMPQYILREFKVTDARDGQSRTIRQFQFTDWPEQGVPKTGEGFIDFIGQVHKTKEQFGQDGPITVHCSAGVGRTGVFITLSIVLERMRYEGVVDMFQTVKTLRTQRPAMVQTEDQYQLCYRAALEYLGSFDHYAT
human Rho Associated Coiled-coil Containing Protein Kinase 1 (ROCK1), ROCK1 (gene 6093), sequence (Q13464 whole entry, looked up): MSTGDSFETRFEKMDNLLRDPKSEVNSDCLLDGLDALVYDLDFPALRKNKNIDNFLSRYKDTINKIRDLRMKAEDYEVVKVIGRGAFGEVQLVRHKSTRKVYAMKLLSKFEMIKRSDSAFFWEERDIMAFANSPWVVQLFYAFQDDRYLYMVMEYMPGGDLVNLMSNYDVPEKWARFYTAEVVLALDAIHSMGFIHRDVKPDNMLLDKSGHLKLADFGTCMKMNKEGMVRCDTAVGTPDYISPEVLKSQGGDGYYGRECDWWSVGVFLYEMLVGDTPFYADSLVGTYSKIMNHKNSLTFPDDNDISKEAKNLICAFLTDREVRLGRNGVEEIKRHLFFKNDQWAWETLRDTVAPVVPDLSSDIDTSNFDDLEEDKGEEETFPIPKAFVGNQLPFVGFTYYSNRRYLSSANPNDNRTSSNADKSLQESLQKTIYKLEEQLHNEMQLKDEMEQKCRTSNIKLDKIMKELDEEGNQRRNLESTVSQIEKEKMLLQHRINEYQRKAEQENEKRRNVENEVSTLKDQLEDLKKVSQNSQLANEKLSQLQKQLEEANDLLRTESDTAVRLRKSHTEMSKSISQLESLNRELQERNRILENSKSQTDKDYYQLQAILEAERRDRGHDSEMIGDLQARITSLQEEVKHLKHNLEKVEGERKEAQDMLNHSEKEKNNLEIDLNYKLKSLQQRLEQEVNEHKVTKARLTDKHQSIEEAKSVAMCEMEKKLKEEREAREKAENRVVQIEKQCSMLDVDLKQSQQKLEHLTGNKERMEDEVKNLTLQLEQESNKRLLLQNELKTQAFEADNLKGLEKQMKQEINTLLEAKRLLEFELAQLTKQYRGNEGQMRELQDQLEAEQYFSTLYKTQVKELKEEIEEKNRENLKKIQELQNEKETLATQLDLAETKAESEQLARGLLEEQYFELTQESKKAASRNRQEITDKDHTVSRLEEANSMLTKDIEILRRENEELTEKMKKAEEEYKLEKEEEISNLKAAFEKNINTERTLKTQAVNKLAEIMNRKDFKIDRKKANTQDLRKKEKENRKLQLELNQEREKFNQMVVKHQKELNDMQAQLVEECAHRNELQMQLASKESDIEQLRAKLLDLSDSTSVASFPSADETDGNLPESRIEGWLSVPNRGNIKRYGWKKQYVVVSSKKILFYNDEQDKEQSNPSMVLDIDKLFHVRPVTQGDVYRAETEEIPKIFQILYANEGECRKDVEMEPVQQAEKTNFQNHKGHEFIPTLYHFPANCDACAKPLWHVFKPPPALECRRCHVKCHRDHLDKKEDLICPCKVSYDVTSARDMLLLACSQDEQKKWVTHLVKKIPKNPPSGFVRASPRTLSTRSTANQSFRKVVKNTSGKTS
human Tropomyosin Receptor Kinase A (TRKA), NTRK1 (gene 4914), sequence (P04629 whole entry, looked up): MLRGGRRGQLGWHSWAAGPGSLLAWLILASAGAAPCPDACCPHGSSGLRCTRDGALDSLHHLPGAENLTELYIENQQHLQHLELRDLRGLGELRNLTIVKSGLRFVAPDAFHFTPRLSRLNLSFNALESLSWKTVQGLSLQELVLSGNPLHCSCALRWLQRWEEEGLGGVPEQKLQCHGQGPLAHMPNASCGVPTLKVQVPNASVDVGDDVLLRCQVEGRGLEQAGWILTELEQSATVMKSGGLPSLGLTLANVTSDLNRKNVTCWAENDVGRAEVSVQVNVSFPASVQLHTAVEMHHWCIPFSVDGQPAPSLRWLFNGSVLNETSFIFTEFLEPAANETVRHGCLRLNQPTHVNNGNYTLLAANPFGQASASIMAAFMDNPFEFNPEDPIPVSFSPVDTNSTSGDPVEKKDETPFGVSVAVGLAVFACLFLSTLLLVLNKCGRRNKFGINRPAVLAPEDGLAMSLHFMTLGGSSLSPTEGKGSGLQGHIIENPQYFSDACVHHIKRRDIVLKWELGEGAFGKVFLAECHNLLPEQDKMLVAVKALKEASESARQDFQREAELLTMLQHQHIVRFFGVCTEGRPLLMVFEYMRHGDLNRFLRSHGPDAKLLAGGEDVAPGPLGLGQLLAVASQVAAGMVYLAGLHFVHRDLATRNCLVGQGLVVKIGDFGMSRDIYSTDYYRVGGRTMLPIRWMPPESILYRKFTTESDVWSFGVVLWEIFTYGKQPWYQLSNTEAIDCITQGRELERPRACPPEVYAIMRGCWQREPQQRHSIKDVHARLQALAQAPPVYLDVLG
human Protein Tyrosine Phosphatase Non-receptor Type 9 (PTPN9), PTPN9 (gene 5780), sequence (P43378 whole entry, looked up): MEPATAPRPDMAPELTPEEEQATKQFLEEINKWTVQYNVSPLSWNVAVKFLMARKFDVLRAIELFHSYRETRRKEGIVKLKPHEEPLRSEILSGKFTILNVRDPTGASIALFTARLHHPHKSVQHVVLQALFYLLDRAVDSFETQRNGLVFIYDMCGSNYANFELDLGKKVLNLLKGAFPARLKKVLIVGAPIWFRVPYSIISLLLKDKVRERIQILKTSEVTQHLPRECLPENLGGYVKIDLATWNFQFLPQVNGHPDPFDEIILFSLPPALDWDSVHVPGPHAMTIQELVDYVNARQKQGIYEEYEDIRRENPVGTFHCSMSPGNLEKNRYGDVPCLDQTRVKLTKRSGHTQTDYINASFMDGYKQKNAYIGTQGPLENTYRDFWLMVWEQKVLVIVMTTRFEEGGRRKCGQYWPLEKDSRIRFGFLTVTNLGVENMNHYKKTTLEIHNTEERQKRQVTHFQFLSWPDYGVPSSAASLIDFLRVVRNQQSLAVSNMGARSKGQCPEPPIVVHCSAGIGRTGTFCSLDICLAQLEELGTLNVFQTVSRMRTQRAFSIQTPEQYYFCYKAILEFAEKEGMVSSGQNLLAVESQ
human Protein Tyrosine Phosphatase Non-receptor Type 1 (PTPN1), PTPN1 (gene 5770), sequence (P18031 whole entry, looked up): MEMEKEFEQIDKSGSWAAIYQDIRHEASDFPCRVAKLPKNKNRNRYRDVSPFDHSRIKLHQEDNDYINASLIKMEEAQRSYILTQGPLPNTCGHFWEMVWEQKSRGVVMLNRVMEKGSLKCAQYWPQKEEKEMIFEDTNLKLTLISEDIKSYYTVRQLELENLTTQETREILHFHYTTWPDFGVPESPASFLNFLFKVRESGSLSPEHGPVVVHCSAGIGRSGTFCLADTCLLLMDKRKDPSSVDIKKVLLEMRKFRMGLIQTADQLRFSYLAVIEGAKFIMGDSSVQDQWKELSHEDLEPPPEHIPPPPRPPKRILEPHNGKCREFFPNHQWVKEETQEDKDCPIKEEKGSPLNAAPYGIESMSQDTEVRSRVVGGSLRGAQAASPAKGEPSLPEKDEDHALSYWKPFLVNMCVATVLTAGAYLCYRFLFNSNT

Take `Cc1nn(C)c(Oc2ccccc2)c1C=NOCc1ccc(C(=O)OC(C)(C)C)cc1`: in assay [1], the AC50 is 6.6 µM (active).
As for `CCCOC(=O)NCCCN(C)C`, the molecule was classed as inactive in [2].
In the case of `O=C(c1ccc(O)cc1O)c1ccc(O)cc1O`, the figures for the AC50 in assay [3], in [4] and in assay [5] were 15 µM (active), 25 µM (active) and 25 µM (active), respectively.
`CCCN(CCC)C(=O)SCC`: the molecule was called inactive in assay [6].
Regarding `c1ccc(Nc2ccccc2)cc1`, in assay [7], the call was inactive.
On to `N#CSCSc1nc2ccccc2s1`, for which, in assay [2], the outcome was inactive. Also, in assay [8], the AC50 was 10.7 µM (active).
For `COCCO`, the molecule was called inactive in assay [5] and in assay [9].
Consider `O=C(O)C1(C(=O)Nc2ccc(Cl)cc2Cl)CC1`, for which the AC50 was 3.82 µM (active) in [10]; 6.94 µM (active) in assay [11]; 25 µM (active) in [12]; 3.91 µM (active) in assay [13]; 3.23 µM (active) in assay [7]; 4.28 µM (active) in [14]. For the same molecule, the figures for the AC50 in assay [15] and in [9] were 12.4 µM (active) and 14.9 µM (active), respectively. In addition, the molecule was called inactive in assay [2].
As to `CC(C)CCCCCCc1ccc(O)cc1`, the molecule was classed as inactive in [10], in [11], in [13], in [16], in [14] and in assay [2]. Further, the molecule was called inactive in assay [17], in assay [15], in [8] and in assay [4].
Regarding `CCCCC(CC)CN1C(=O)C2C3C=CC(C3)C2C1=O` (stereo not drawn), the call in assay [18] was inactive.
As to `CN(C)C(=O)Nc1ccc(Cl)c(Cl)c1`, the molecule was called inactive in [2].
For the molecule `COc1nc(C)nc(NC(=O)NS(=O)(=O)c2ccccc2OCCCl)n1`, the molecule was classed as inactive in assay [7], in assay [14] and in assay [15].
Turning to `CSC(=O)c1cccc2nnsc12`, the molecule was called inactive in assay [7] and in assay [17].
As to `CC(C)(c1ccc(O)cc1)c1ccc(O)cc1`, the result in assay [6], in [17], in [8], in assay [5] and in assay [9] was inactive. Also, the AC50 in assay [4] is 15.4 µM (active).
In the case of `c1ccc2[nH]c(-c3cscn3)nc2c1`, the AC50 was 25 µM (active) in [3], 8.41 µM (active) in [4] and 4.07 µM (active) in assay [18].
Consider `CCNc1nc(N)nc(Cl)n1`, for which the result in assay [6] was inactive.
As for `CCCN(CCC)c1c([N+](=O)[O-])cc(C(F)(F)F)c(N)c1[N+](=O)[O-]`, the molecule was called inactive in assay [12], in [7], in [19] and in assay [15]. In addition, the half-maximal activity concentration (AC50) in assay [14] is 19.9 µM (active).
As to `COC(=O)c1ccccc1S(=O)(=O)NC(=O)Nc1nc(OC(F)F)cc(OC(F)F)n1`, the molecule was called inactive in [6].
